Measured values from PubChem BioAssay (EPA / NIEHS).
Values joined by “and” are separate entries in the source; they are usually repeats but may differ in a detail not shown here. Identical values can stand only once. Active and inactive are the calls of the source. The calls were made as follows: active = hit-call score of the fitted dose curve at least 0.9, where 1 is the maximum; inactive = score below 0.9.

assay: APR_HepG2_NuclearSize_72hr: Apredica 72-hour HepG2 Assay for Nuclear Size (AID 2282925); conditions: high-content imaging, actives raise or lower the signal
Description: APR_HepG2_72hr is a cell-based, multiplexed-readout assay that uses HepG2, a human liver cell line, with measurements taken at 72 hours after chemical dosing in a 384-well plate.APR_HepG2_NuclearSize_72hr is one of 10 assay component(s) measured or calculated from the APR_HepG2_72hr assay. It is designed to make measurements of cell phenotype, a form of morphology reporter, as detected with fluorescence intensity signals by HCS Fluorescent Imaging technology.Data from the assay component APR_HepG2_NuclearSize_72hr was analyzed into 1 assay endpoint. This assay endpoint, APR_HepG2_NuclearSize_72hr, was analyzed with bidirectional fitting relative to DMSO as the negative control and baseline of activity. Using a type of morphology reporter, measures of all nuclear dna for gain or loss-of-signal activity can be used to understand the signaling at the nuclear-level. Furthermore, this assay endpoint can be referred to as a primary readout, because this assay has produced multiple assay endpoints where this one serves a signaling function. To generalize the intended target to other relatable targets, this assay endpoint is annotated to the cell morphology intended target family, where the subfamily is organelle conformation.
Cells were treated with dimethyl sulfoxide (DMSO) as a solvent control at a final concentration of 0.5% v/v or with compounds in DMSO with a resulting final DMSO concentration of 0.5% v/v. Compound treatment was done at concentrations of 0.39, 0.78, 1.56, 3.12, 6.24, 12.5, 25, 50, 100, and 200 uM in duplicate on each plate. Cells were treated with compounds for 1, 24, or 72 hr. Carbonyl […] m-chloro-phenylhydrazone (CCCP) and taxol were used as positive controls for mitochondrial function and cytoskeletal stability, respectively; DMSO served as the negative control for this experiment. Cells were fixed by the direct addition of 50 uL formaldehyde in Hank's Balanced Salt Solution (HBSS) to a final concentration of 3.7%. After incubation in the fixation medium for 30 min at room temperature (293-298 K), cells were rinsed twice with HBSS and treated with cell permeabilization buffer (16 uL of 0.5% Triton X-100) for 10 min at room temperature (293-298 K) before labeling. For mitochondrial membrane potential and mitochondrial measurements, pre-fixed cells were incubated with 50 uL of MitoTracker Red CMXRos (Invitrogen) at a concentration of 250 nM for 30 min before fixation. In the remaining cases, post-fixed cells were labeled by incubation with a multiplexed mixture of primary antibodies in HBSS for 60 min at room temperature (293-298 K) to detect immunoreactivity of c-Jun (1:500), phospho-histone H3 (1:100), phospho-histone H2A.x (1:200), p53 (1:400), alpha-tubulin (1:200) and Hoechst 33342 (2 ug/mL). Cells were labeled for multiplexed imaging on two separate plates: a) Hoechst 33342, MitoTracker Red, phospho-histone H3, and alpha-tubulin, and b) Hoechst 33342, phospho-histone H2A.x, and c-Jun. A final rinse with HBSS (50 uL) was performed before analysis. The primary and secondary antibodies for the proteins were phospho-histone H3 (rabbit anti-phospho-histone H3 and FITC-donkey anti-rabbit IgG), phospho-histone H2A.x (mouse anti-phospho-histone H2A.x and FITC-donkey anti-mouse IgG), c-Jun (rabbit anti-phospho-c-Jun and Cy3-donkey anti-rabbit IgG), p53 (sheep anti-p53 and Cy5-donkey anti-sheep IgG), alpha-tubulin (mouse anti-alpha-tubulin and Cy5-donkey anti-mouse IgG). These antibodies are available as the CellCiphr HepG2 assay kit (Millipore).Digital images of each well were captured using a Cellomics ArrayScan VTI (Thermo Scientific Cellomics) (0.8 NA objective, 0.63x optical coupler, and XF-93 filter set) at 20x magnification. The images were acquired using the autofocus feature of the ArrayScan instrument, which entails the following steps. First, the camera focuses on channel 1 (Hoechst 33342), where nuclei are identified. Second, a Z offset of 1 um is used for capturing mitochondria (MitoTracker Red). […]

Compound	AC50	outcome
N=C(N)c1ccc(OCCCCCOc2ccc(C(=N)N)cc2)cc1	45.5 µM (active)	
CCCCC=O		inactive
O=C1NS(=O)(=O)c2ccccc21		inactive
OCC(CO)(CBr)CBr		inactive
CCCCCCCCCCCCOS(=O)(=O)O		inactive
CCCCCCCCCCCCCCC		inactive
Cc1[nH]nc2c1N=C(c1ccccc1Cl)c1cc([N+](=O)[O-])ccc1N2	0.325 µM (active)	
CN(Cc1cnc2nc(N)nc(N)c2n1)c1ccc(C(=O)N[C@@H](CCC(=O)O)C(=O)O)cc1		inactive
CCCCC(CC)C(=O)O (centres undefined)		inactive

assay: ATG_CRE_CIS: Attagene CIS-FACTORIAL HepG2 Assay for human cAMP Responsive Element (CRE) binding protein 3 (AID 2282926); conditions: HepG2 CRE cis-reporter, Attagene multiplexed mRNA; actives raise or lower the signal
Outline: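 HepG2 cells transiently transfected with cis-element-driven multiple reporter transcription units; CRE reporter mRNA measured 24 h after dosing by RT-PCR, 6-FAM labelling, HpaI digestion and capillary electrophoresis. Bidirectional fit versus DMSO baseline.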

Compound	outcome	AC50
O=C(c1ccccc1)c1ccccc1	inactive	
N=C(N)c1ccc(OCCCCCOc2ccc(C(=N)N)cc2)cc1	inactive	
Cc1ccc(C)c(S(=O)(=O)O)c1	inactive	
c1cc[nH]c1	inactive	
C[C@]12CC[C@@H]3c4ccc(O)cc4CC[C@H]3[C@@H]1CC[C@@H]2OC(=O)CCC1CCCC1	inactive	
CCCCC=O	inactive	
O=C1c2ccccc2C(=O)c2c(O)c(O)cc(O)c21	inactive	
O=C1NS(=O)(=O)c2ccccc21	inactive	
O=P(O)(O)CCC(F)(F)C(F)(F)C(F)(F)C(F)(F)C(F)(F)C(F)(F)F	inactive	
Cc1ccc(C(=O)c2ccccc2)cc1	inactive	
CCCCc1oc2ccccc2c1C(=O)c1cc(I)c(OCCN(CC)CC)c(I)c1		20.9 µM (active)
Cc1cc(C(C)(C)C)c(O)c(C(C)(C)C)c1	inactive	
OCC(CO)(CBr)CBr	inactive	
CC1=CC(=O)c2ccccc2C1=O	inactive	
FC(OC(F)(F)C(F)(F)C(F)(F)F)C(F)(F)F (centres undefined)	inactive	
CC1CCC(C(=O)O)CC1 (centres undefined)	inactive	
CC[N+](CC)(CC)Cc1ccccc1	inactive	
FC(F)(F)C(F)(F)C(F)(F)C(F)(F)I	inactive	

Compound	outcome	AC50
CC(C)(C)c1ccc(CCC=O)cc1	inactive	
CCCCCCCCCCCCCCC	inactive	
COC1=CC(=O)C[C@@H](C)[C@]12Oc1c(Cl)c(OC)cc(OC)c1C2=O		130 µM (active)
FC(F)=C(F)C(F)(F)C(F)(F)C(F)(F)C(F)F	inactive	
O=S(=O)(c1ccc(OCc2ccccc2)cc1)c1ccccc1O		14.9 µM (active)
Cc1[nH]nc2c1N=C(c1ccccc1Cl)c1cc([N+](=O)[O-])ccc1N2	inactive	
CN(Cc1cnc2nc(N)nc(N)c2n1)c1ccc(C(=O)N[C@@H](CCC(=O)O)C(=O)O)cc1	inactive	
CCCCC(CC)C(=O)O (centres undefined)	inactive	
CCCCCCCCCCCCOC(=O)c1cc(O)c(O)c(O)c1	inactive	
O=C(CCCN1CCC(O)(c2ccc(Cl)cc2)CC1)c1ccc(F)cc1		52.9 µM (active)
FC(F)(F)C1(F)C(F)(F)C(F)(F)C(F)(F)C1(F)F	inactive	
CN(C)CCOC(c1ccccc1)c1ccccc1	inactive	
CCC(C)c1nccnc1OC (centres undefined)	inactive	
c1cnc2c(c1)ccc1cccnc12	inactive	
CC(=O)Nc1ccc(O)cc1	inactive	
O=C(CC(=O)C(F)(F)C(F)(F)C(F)(F)F)c1cccs1		44.6 µM (active) and 67.1 µM (active)
CC(C)[C@@H]1CC[C@@H](C)C[C@H]1O	inactive	
